According to publication PMC4336329 (PLoS ONE, 2015):
Among all 310,000 compounds or so, about 2,200 (0.71%) showed an effect of 50% or more. Effects have a minus sign here. For the sample, strong results were picked, then their nearest neighbours and some compounds at random.

The compounds below were run against human ether-à-go-go-related gene (hERG) potassium channel (human, UniProt Q12809) (assay: primary screen, population patch clamp on CHO cells stably expressing hERG; higher = less effect of the substance).
Chain of human ether-à-go-go-related gene (hERG) potassium channel (Q12809 whole entry, looked up): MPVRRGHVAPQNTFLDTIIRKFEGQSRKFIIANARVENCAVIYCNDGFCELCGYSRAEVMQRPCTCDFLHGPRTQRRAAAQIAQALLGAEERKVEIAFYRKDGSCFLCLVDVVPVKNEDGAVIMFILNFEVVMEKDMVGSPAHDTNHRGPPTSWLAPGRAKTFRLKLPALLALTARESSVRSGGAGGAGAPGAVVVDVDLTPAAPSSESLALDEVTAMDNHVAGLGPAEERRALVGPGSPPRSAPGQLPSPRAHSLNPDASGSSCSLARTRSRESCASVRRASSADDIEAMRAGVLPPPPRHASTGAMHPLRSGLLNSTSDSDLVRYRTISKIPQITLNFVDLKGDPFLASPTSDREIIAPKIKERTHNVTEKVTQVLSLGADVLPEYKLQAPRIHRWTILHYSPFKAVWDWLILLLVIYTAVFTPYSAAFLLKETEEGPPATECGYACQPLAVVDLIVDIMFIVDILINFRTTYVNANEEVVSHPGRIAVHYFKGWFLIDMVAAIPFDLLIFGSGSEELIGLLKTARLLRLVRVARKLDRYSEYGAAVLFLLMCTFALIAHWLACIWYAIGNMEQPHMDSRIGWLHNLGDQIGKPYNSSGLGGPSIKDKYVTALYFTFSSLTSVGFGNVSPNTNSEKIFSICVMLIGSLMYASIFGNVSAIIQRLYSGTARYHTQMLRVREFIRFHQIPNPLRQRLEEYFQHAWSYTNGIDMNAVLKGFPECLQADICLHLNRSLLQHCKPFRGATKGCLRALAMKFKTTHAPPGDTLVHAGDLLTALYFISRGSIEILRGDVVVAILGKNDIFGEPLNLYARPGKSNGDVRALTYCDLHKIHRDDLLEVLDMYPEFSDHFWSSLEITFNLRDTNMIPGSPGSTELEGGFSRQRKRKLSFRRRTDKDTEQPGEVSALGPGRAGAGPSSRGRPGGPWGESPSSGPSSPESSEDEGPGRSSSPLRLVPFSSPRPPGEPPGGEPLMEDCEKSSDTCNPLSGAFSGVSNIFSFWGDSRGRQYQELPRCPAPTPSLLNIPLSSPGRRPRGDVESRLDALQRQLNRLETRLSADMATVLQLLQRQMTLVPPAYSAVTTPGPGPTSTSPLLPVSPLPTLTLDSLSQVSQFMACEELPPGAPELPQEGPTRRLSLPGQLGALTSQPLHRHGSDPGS
With Cc1cc(C(=O)CN2CCN(CC(=O)Nc3ccc(F)cc3)CC2)c(C)n1C1CC1 the “hERG current change (%, negative = inhibition) at 1uM” value was -72.3%. In the case of O=C(CSCc1cccc(CSCC(=O)Nc2ccccc2)n1)Nc1ccccc1, the “hERG current change (%, negative = inhibition) at 1uM” value is reported as -59.7%. In the case of Fc1cccc(CN2CCN(Cc3nc(CCc4ccccc4)no3)CC2)c1, the “hERG current change (%, negative = inhibition) at 1uM” value is reported as 3.49%. Cc1ccc(/C=N\NC(=O)CCc2n[nH]c(=O)[nH]c2=O)o1 was tested, and the “hERG current change (%, negative = inhibition) at 1uM” value was 10.9%. In the case of Cc1cc(Br)ccc1OCCCCN1CCCCC1.O=C(O)C(=O)O, the “hERG current change (%, negative = inhibition) at 1uM” value is reported as -66.6%. With CC(=O)N1CCc2cc(Br)cc(S(=O)(=O)N3CCc4ccccc43)c21 the “hERG current change (%, negative = inhibition) at 1uM” value was -1.76%. CCOC(=O)c1cnc2ccc(OCC)cc2c1NCc1ccccc1 was tested, and the “hERG current change (%, negative = inhibition) at 1uM” value was -12.8%. With CCC(=O)NC1CC2CCCC(C1)N2Cc1ccc(C)cc1 (stereo not shown) the “hERG current change (%, negative = inhibition) at 1uM” value was -11.9%. NC(=O)CC(NC(=O)Cc1cccc2ccccc12)c1ccc(NCCCN2CCCC2=O)c([N+](=O)[O-])c1 (stereo not shown) was tested, and the “hERG current change (%, negative = inhibition) at 1uM” value was 8.49%. With N#Cc1cn(CCCOc2ccccc2)c2ccccc12 the “hERG current change (%, negative = inhibition) at 1uM” value was 11.3%. For Cc1ccc(CNC(=O)CN(Cc2ccccc2)S(C)(=O)=O)cc1, the “hERG current change (%, negative = inhibition) at 1uM” value was -3.4%. In the case of O=C(CN1CCN(CCC(=O)Nc2ccccc2F)CC1)Nc1ccc(Cl)cc1, the “hERG current change (%, negative = inhibition) at 1uM” value is reported as -84.3%. With N#Cc1ccc(C2=CC(=O)C[C@H](c3ccc(Cl)cc3)C2)cc1 the “hERG current change (%, negative = inhibition) at 1uM” value was -51.9%. O=C(Nc1ccccc1)c1cc2ccccc2o1 was tested, and the “hERG current change (%, negative = inhibition) at 1uM” value was 8.25%. With COc1ccc(CCN(C)C2CCCN(S(=O)(=O)c3ccc(C)cc3)C2)cc1OC (stereo not shown) the “hERG current change (%, negative = inhibition) at 1uM” value was -82.1%. Cl.OC(COc1ccc(Cl)cc1)CN1CCC(Cc2ccccc2)CC1 (stereo not shown) was tested, and the “hERG current change (%, negative = inhibition) at 1uM” value was -89.6%. In the case of COc1cc2c(cc1OC)C(NC(=O)c1ccc(C)cc1)CC2=O (stereo not shown), the “hERG current change (%, negative = inhibition) at 1uM” value is reported as 7.58%. With CC1CN(CCOc2ccc([N+](=O)[O-])cc2)CC(C)O1.O=C(O)C(=O)O (stereo not shown) the “hERG current change (%, negative = inhibition) at 1uM” value was -13.6%. With Cc1ccc(CC(=O)N2CCN(c3ccc([N+](=O)[O-])cc3)CC2)cc1 the “hERG current change (%, negative = inhibition) at 1uM” value was -30.4%. In the case of COc1cc(/C=N/NC(=O)C2CCN(CC(O)COCc3ccccc3)CC2)cc(OC)c1OC (stereo not shown), the “hERG current change (%, negative = inhibition) at 1uM” value is reported as -34.2%. CCNc1nnc(-c2ccc(C)cc2)o1 was tested, and the “hERG current change (%, negative = inhibition) at 1uM” value was 9.37%. With CC(=O)Nc1ccc(/C=N/NC(=O)CCN2CCN(c3ccccc3)CC2)cc1 the “hERG current change (%, negative = inhibition) at 1uM” value was 5.44%. O=S(=O)(NCC(c1cccnc1)N1CCN(Cc2ccccc2)CC1)c1ccccc1 (stereo not shown) was tested, and the “hERG current change (%, negative = inhibition) at 1uM” value was -52.4%. With O=C(c1ccc(-c2ccc([N+](=O)[O-])cc2)o1)N1CCCCCCC1 the “hERG current change (%, negative = inhibition) at 1uM” value was -6.48%. With O=C(Nc1ccccc1)c1nccn1Cc1ccc(F)cc1 the “hERG current change (%, negative = inhibition) at 1uM” value was 11.3%. Cc1cc(C)cc(NC(=O)CSc2nnc(CNC(=O)c3ccco3)n2C)c1 was tested, and the “hERG current change (%, negative = inhibition) at 1uM” value was 14.2%. In the case of CC(NC(=O)Cc1cccs1)c1ccc2c(c1)OCO2 (stereo not shown), the “hERG current change (%, negative = inhibition) at 1uM” value is reported as -4.41%. In the case of CCN1CCN(C(=O)/C=C/c2ccc(C)cc2)CC1, the “hERG current change (%, negative = inhibition) at 1uM” value is reported as 4.54%. For CCOc1ccc(NC(=O)COc2ccc(C(=O)NCCc3ccccc3)cc2)cc1, the “hERG current change (%, negative = inhibition) at 1uM” value was 3.64%. For COCC1OS(=O)(=O)NC(CC(=O)SC(C)(C)C)C1C (stereo not shown), the “hERG current change (%, negative = inhibition) at 1uM” value was 9.98%. With Cc1ccc(C(=O)N/C(=C\c2cccs2)C(=O)NCCCn2ccnc2)cc1C the “hERG current change (%, negative = inhibition) at 1uM” value was -32.3%. In the case of O=[N+]([O-])c1ccc(CS(=O)(=O)N2CCN(c3ccccc3)CC2)cc1, the “hERG current change (%, negative = inhibition) at 1uM” value is reported as -3.45%. For CCN(CC)c1ccc(/C=C/c2ccc3ccc(OC)cc3[n+]2CC)cc1.[I-], the “hERG current change (%, negative = inhibition) at 1uM” value was -85%. CCOc1ccc(NC(=O)CN(c2ccc(OC)cc2)S(C)(=O)=O)cc1 was tested, and the “hERG current change (%, negative = inhibition) at 1uM” value was 8.87%. For Cc1cc(C(=O)N2CCN(c3ccc([N+](=O)[O-])cc3)CC2)co1, the “hERG current change (%, negative = inhibition) at 1uM” value was -64.7%. With OCCN(Cc1nc(-c2ccc3c(c2)OCO3)no1)Cc1cccs1 the “hERG current change (%, negative = inhibition) at 1uM” value was 7.42%. For COc1ccccc1OCCNC(=O)/C=C/c1ccc([N+](=O)[O-])cc1, the “hERG current change (%, negative = inhibition) at 1uM” value was -9.26%. Cc1cccc(C)c1NC(=S)NCc1ccncc1 was tested, and the “hERG current change (%, negative = inhibition) at 1uM” value was 16%. In the case of CC1CN(C(=O)c2c(Br)cnn2C)CC(C)O1 (stereo not shown), the “hERG current change (%, negative = inhibition) at 1uM” value is reported as 4.32%. For CCCCCn1c(SCCN2CCOCC2)nc2c1c(=O)[nH]c(=O)n2C, the “hERG current change (%, negative = inhibition) at 1uM” value was -40.7%. With COc1ccc(OCC(O)CN2CCN(CC(O)COc3ccc(OC)cc3)CC2)cc1 (stereo not shown) the “hERG current change (%, negative = inhibition) at 1uM” value was 3.29%. In the case of CC1CCCN(CC(O)COc2ccc(Cl)cc2)C1.Cl (stereo not shown), the “hERG current change (%, negative = inhibition) at 1uM” value is reported as -32.2%. With Cc1ccc2c(c1)N(C(=O)CCC(=O)NCc1cccnc1)CCO2 the “hERG current change (%, negative = inhibition) at 1uM” value was -4.63%.
